# From PubChem BioAssay (EPA / NIEHS)
# Records with an inconclusive call do not appear. Calls of active or inactive are those of the source. How the source made its calls: active means hit-call score of the fitted dose curve at least 0.9, where 1 is the maximum; inconclusive means response in the unintended direction; inactive means score below 0.9.
# Tests used:
# [1] = molecular target: rat Opioid Receptor, Non-selective Sodium (Na+) Binding, Oprm1 (gene 25601) (UniProt P33535); experiment: NVS_GPCR_rOpiate_NonSelectiveNa: NovaScreen (NVS) G Protein-Coupled Receptor Assay for rat Opioid Receptor, Non-selective Sodium (Na+) Binding (AID 2283311)
# rat Opioid Receptor, Non-selective Sodium (Na+) Binding, Oprm1 (gene 25601), sequence (P33535 whole entry, looked up): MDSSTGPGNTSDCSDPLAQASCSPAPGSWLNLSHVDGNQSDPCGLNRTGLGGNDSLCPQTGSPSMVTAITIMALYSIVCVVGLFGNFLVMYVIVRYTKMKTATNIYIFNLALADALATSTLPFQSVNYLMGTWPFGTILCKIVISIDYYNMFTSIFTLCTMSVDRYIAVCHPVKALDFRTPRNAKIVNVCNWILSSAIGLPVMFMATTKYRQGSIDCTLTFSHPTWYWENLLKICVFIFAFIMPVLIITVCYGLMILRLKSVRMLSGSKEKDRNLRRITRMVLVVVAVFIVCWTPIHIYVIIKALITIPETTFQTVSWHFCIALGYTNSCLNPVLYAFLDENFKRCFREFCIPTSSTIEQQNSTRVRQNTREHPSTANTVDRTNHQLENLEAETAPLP
# How it was run: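 Rat forebrain membranes, radioligand displacement with filter scintillation counting, 1.5 h incubation. Screened in duplicate at 25 µM; hits then run in concentration-response up to 50 µM; loss of binding fitted versus DMSO.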
# Adra2b (gene 24174) = Adra2b (gene 24174) (UniProt P19328); experiment: NVS_GPCR_rmAdra2B: NovaScreen (NVS) G Protein-Coupled Receptor Assay for hybird cells Adrenergic, Alpha 2B Receptor (Adra2B) (AID 2283306)
# Adra2b (gene 24174), sequence (P19328 whole entry, looked up): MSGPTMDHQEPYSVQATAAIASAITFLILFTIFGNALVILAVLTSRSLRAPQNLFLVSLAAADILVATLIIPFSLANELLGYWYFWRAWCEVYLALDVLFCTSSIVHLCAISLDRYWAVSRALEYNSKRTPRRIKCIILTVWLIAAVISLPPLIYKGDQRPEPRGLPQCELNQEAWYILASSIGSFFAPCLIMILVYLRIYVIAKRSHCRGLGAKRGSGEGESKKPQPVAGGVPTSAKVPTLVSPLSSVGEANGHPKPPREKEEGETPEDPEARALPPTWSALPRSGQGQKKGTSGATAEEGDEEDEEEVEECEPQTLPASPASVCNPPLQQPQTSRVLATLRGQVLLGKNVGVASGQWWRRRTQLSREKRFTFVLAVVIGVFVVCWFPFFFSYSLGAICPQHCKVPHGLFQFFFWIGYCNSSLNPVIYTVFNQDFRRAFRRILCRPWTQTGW
# How it was run: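 Radioligand filter-binding assay on membrane proteins from neuroglioma/blastoma hybrid cells (rodent), 1 h after dosing; scintillation counting, loss of signal vs DMSO. Primary screen in duplicate at 25 uM, actives then run in concentration series.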
# [2] = molecular target: rat Neonicotinoid receptor (NNR), Chrna7 (gene 25302) (UniProt Q05941); experiment: NVS_LGIC_rNNR_BungSens: NovaScreen (NVS) Ligand-Gated Ion Channel Assay for rat Neonicotinoid receptor (NNR) (AID 2283315)
# rat Neonicotinoid receptor (NNR), Chrna7 (gene 25302), sequence (Q05941 whole entry, looked up): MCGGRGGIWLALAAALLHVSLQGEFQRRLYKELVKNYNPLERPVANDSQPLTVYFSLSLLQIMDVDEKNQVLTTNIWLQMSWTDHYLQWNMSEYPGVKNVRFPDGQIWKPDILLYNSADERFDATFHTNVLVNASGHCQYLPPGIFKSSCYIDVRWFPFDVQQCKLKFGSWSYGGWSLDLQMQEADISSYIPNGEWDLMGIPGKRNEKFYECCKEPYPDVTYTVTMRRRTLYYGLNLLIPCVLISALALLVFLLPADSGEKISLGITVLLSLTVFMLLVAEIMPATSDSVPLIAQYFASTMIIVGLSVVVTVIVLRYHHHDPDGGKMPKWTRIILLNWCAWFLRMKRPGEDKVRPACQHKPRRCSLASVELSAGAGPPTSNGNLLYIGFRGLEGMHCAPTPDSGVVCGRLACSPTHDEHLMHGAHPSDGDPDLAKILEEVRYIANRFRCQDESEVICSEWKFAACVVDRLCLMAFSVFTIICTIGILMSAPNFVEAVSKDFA
# How it was run: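 Radioligand displacement binding on rat cortical membranes, 2.5 h incubation, filtration and scintillation counting. Loss of specific binding fitted relative to DMSO.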
# [3] = molecular target: rat Histamine Receptor (H3), Hrh3 (gene 85268) (UniProt Q9QYN8); experiment: NVS_GPCR_rH3: NovaScreen (NVS) G Protein-Coupled Receptor Assay for rat Histamine Receptor (H3) (AID 2283303)
# rat Histamine Receptor (H3), Hrh3 (gene 85268), sequence (Q9QYN8 whole entry, looked up): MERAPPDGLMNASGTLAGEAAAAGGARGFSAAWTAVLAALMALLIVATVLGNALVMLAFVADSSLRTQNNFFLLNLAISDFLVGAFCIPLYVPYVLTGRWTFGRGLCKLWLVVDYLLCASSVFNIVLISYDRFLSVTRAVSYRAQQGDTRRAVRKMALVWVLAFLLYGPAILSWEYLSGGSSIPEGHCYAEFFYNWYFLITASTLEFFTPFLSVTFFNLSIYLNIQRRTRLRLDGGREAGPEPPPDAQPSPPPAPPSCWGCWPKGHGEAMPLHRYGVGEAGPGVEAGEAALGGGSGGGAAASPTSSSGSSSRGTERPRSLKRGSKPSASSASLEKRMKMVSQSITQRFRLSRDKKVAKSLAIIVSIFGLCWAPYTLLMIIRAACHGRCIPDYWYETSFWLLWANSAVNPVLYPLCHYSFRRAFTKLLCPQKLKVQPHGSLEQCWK
# How it was run: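 Rat forebrain membranes incubated 1 h with compound; radioligand displacement measured by filter-based scintillation counting. Single-concentration duplicates at 25 µM, then concentration-response up to 50 µM, relative to DMSO.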
# [4] = molecular target: rat Glutamate Metabotropic Receptor 5 (MGluR5), Grm5 (gene 24418) (UniProt P31424); experiment: NVS_GPCR_rmMGluR5: NovaScreen (NVS) G Protein-Coupled Receptor Assay for rat Glutamate Metabotropic Receptor 5 (MGluR5) (AID 2283307)
# Protocol: NVS_GPCR_rmMGluR5 is a biochemical, single-readout assay that uses extracted gene-proteins from Rat whole brain in a tissue-based cell-free assay. Measurements were taken 1.5 hours after chemical dosing in a 48-well plate.NVS_GPCR_rmMGluR5 is one of one assay component(s) measured or calculated from the NVS_GPCR_rmMGluR5 assay. It is designed to make measurements of radioligand binding, a form of binding reporter, as detected with scintillation counting signals by Filter-based radiodetection technology.Data from the assay component NVS_GPCR_rmMGluR5 was analyzed into 1 assay endpoint. This assay endpoint, NVS_GPCR_rmMGluR5, was analyzed in the positive analysis fitting direction relative to DMSO as the negative control and baseline of activity. Using a type of binding reporter, loss-of-signal activity can be used to understand changes in the binding as they relate to the gene Grm5. Furthermore, this assay endpoint can be referred to as a primary readout, because the performed assay has only produced 1 assay endpoint. To generalize the intended target to other relatable targets, this assay endpoint is annotated to the gpcr intended target family, where the subfamily is metabotropic glutamate receptor. […]
# [5] = molecular target: rat Neurokinin-1 Receptor (NK1), Tacr1 (gene 24807) (UniProt P14600); experiment: NVS_GPCR_rNK1: NovaScreen (NVS) G Protein-Coupled Receptor Assay for rat Neurokinin-1 Receptor (NK1) (AID 2283309)
# rat Neurokinin-1 Receptor (NK1), Tacr1 (gene 24807), sequence (P14600 whole entry, looked up): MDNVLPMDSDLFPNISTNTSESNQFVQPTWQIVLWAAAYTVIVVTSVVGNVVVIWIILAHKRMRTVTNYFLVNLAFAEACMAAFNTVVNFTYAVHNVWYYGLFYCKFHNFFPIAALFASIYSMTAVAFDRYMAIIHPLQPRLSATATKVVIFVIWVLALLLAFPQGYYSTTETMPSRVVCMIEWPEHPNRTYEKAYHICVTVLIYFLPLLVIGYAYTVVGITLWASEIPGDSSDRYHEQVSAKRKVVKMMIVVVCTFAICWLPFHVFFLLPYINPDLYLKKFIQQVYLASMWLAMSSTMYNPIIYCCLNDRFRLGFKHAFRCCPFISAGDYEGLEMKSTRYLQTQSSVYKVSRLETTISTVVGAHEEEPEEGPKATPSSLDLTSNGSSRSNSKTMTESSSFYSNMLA
# How it was run: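 Rat submaxillary gland membranes; radioligand displacement read by filter-based scintillation counting after 1 h. Primary screen in duplicate at 25 uM; actives retested in concentration series; loss of binding fitted versus DMSO.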
# [6] = molecular target: rat Vasopressin 1 Receptor (V1), Avpr1a (gene 25107) (UniProt P30560); experiment: NVS_GPCR_rV1: NovaScreen (NVS) G Protein-Coupled Receptor Assay for rat Vasopressin 1 Receptor (V1) (AID 2283316)
# rat Vasopressin 1 Receptor (V1), Avpr1a (gene 25107), sequence (P30560 whole entry, looked up): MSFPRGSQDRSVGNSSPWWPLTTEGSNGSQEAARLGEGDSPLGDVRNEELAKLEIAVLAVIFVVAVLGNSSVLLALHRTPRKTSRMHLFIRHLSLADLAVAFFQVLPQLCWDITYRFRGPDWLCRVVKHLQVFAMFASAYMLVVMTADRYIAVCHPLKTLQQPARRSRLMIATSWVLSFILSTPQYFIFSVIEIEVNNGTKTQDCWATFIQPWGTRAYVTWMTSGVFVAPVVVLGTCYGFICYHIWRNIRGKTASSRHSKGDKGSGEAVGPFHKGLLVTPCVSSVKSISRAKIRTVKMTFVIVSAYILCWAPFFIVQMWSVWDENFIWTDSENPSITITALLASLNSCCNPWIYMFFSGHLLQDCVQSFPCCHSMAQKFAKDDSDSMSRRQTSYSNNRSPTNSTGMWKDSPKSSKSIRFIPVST
# Protocol: (§1) NVS_GPCR_rV1 is a biochemical, single-readout assay that uses extracted gene-proteins from Rat liver membranes in a tissue-based cell-free assay. Measurements were taken 1.5 hours after chemical dosing in a 48-well plate.NVS_GPCR_rV1 is one of one assay component(s) measured or calculated from the NVS_GPCR_rV1 assay. It is designed to make measurements of radioligand binding, a form of binding reporter, as detected with scintillation counting signals by Filter-based radiodetection technology.Data from the assay component NVS_GPCR_rV1 was analyzed into 1 assay endpoint. This assay endpoint, NVS_GPCR_rV1, was analyzed in the positive analysis fitting direction relative to DMSO as the negative control and baseline of activity. Using a type of binding reporter, loss-of-signal activity can be used to understand changes in the binding as they relate to the gene Avpr1a. Furthermore, this assay endpoint can be referred to as a primary readout, because the performed assay has only produced 1 assay endpoint. To generalize the intended target to other relatable targets, this assay endpoint is annotated to the gpcr intended target family, where the subfamily is rhodopsin-like receptor.
# (§2) Binding assays used specific radioligands (tritiated, iodinated) with non-radioactive competitive displacement ligands in agonist or antagonist protocols (as indicated) and various reference compounds and inhibitors to titrate specific binding to receptors and transporters. Most enzyme assays (CYPs, kinases, phosphatases, proteases, HDACs) used recombinant protein and specific substrates (fluorescence mostly, some colorimetric and radioactive) and inhibitors, followed by a biochemical separation of substrate and product. All assays for the biochemical HTS were initially run in duplicate at a single concentration (10 uM for CYP450 assays and 25 uM for all others). Assay-chemical combinations meeting a pre-defined threshold (e.g., 30% inhibition and other criteria defined below) were then run in singleton concentration-response format with maximum concentration of 20 uM for CYPs and 50 uM for all others. Each assay was run with positive and negative controls, and concurrent controls on every plate. The follow-up (secondary) screen tested active chemical-pairs in concentration series, as well as a few additional assays not tested in the primary screen, some selected negative inactives, and several cases re-run in the concentration series for confirmatory purposes.
# [7] = molecular target: rat Neurokinin-3 Receptor (NK3), Tacr3 (gene 24808) (UniProt P16177); experiment: NVS_GPCR_rNK3: NovaScreen (NVS) G Protein-Coupled Receptor Assay for rat Neurokinin-3 Receptor (NK3) (AID 2283310)
# rat Neurokinin-3 Receptor (NK3), Tacr3 (gene 24808), sequence (P16177 whole entry, looked up): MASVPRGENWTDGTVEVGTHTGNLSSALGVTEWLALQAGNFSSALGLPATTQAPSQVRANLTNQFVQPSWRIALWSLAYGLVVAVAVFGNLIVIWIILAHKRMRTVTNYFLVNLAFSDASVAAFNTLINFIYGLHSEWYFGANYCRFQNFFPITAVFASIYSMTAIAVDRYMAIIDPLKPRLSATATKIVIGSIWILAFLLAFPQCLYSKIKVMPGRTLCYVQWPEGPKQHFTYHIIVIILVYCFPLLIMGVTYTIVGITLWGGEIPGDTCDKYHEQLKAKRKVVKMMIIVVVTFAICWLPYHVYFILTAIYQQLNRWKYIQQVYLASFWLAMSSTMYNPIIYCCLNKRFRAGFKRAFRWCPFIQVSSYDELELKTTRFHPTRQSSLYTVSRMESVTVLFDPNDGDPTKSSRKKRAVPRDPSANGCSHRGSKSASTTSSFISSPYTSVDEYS
# Protocol: as §1, with “NVS_GPCR_rNK3” for “NVS_GPCR_rV1”, “cortical” for “liver”, “2” for “1.5”, “plate.NVS_GPCR_rNK3” for “plate.NVS_GPCR_rV1”, “NVS_GPCR_rNK3,” for “NVS_GPCR_rV1,”, “Tacr3.” for “Avpr1a.”
# as §2
# [8] = molecular target: rat Somatostatin Receptor (SST), Sstr1 (gene 25033) (UniProt P28646); experiment: NVS_GPCR_rSST: NovaScreen (NVS) G Protein-Coupled Receptor Assay for rat Somatostatin Receptor (SST) (AID 2283314)
# rat Somatostatin Receptor (SST), Sstr1 (gene 25033), sequence (P28646 whole entry, looked up): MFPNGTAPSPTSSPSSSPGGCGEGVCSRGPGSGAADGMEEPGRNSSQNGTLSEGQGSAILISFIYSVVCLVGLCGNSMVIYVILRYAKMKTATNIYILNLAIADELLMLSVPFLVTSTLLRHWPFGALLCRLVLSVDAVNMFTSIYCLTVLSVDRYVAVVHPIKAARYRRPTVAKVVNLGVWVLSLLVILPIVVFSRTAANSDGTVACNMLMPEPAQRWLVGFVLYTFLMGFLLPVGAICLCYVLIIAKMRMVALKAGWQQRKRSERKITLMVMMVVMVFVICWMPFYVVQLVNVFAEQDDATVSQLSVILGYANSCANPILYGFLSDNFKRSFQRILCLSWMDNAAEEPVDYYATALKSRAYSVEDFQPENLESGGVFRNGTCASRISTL
# How it was run: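 Rat forebrain membranes; radioligand displacement read by filter-based scintillation counting 1 h after dosing. Primary screen in duplicate at 25 uM. Actives (e.g., 30% inhibition) were rerun as concentration-response to 50 uM max and fitted against DMSO.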
# [9] = molecular target: Metabotropic glutamate receptor 1 (Rattus norvegicus) (UniProt P23385); experiment: NVS_GPCR_rmMGluR1: NovaScreen (NVS) G Protein-Coupled Receptor Assay for rat Glutamate Metabotropic Receptor 1 (MGluR1) (AID 2283305)
# Metabotropic glutamate receptor 1 (Rattus norvegicus), sequence (P23385 whole entry, looked up): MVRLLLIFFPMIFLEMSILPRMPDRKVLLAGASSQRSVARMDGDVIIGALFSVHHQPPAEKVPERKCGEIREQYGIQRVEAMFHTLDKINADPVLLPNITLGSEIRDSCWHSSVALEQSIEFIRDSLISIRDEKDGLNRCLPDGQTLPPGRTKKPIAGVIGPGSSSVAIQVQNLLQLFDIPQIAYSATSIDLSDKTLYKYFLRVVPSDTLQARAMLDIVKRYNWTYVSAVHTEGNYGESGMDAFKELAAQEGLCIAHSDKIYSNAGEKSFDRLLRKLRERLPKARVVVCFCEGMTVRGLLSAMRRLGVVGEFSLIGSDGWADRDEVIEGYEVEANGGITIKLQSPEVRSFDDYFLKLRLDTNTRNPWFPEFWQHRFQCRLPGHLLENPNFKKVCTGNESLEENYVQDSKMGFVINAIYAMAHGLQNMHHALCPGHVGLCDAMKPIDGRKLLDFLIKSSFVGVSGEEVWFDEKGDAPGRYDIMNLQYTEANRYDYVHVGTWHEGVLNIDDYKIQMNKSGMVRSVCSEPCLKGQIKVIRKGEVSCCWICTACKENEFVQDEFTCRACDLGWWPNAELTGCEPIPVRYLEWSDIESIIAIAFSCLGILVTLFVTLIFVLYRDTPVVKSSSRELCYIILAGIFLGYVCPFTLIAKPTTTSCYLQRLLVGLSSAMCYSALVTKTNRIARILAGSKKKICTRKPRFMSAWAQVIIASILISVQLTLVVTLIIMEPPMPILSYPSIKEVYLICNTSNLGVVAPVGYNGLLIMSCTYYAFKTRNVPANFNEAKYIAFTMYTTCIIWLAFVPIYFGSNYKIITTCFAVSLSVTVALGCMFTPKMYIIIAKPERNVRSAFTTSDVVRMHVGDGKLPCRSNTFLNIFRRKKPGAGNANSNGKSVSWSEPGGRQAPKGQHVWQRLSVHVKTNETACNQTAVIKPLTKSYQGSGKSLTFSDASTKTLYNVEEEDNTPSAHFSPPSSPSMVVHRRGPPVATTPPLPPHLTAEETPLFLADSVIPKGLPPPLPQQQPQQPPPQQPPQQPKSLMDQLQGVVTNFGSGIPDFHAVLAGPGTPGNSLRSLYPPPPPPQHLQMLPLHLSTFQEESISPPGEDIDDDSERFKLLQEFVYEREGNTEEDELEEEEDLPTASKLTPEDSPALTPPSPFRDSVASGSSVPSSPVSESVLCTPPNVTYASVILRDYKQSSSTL
# How it was run: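 Rat cerebellum membrane preparation, radioligand displacement binding read by filter-based scintillation counting 1 hour after dosing. Initial duplicate single-point screen at 25 uM, then concentration-response up to 50 uM; loss of signal versus DMSO baseline scored.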
structure (smiles),measurement,setting,value
CC(C)(c1cc(Br)c(O)c(Br)c1)c1cc(Br)c(O)c(Br)c1,outcome,[1],inactive
O=C1CCC(C2CCCCC2)CC1,outcome,Adra2b (gene 24174),inactive
same,outcome,[2],inactive
C[C@]12CC[C@@H]3c4ccc(O)cc4CC[C@H]3[C@@H]1CCC2=O,AC50,[1],13.9 µM (active)
Cc1occc1C(=O)Nc1ccc(C(=O)N2CCC(F)(F)/C(=C\C(=O)N3CCC(N4CCCCC4)CC3)c3ccccc32)cc1,AC50,[3],4.22 µM (active)
same,AC50,Adra2b (gene 24174),1.25 µM (active)
same,outcome,[4],inactive
same,AC50,[5],11.7 µM (active)
same,AC50,[1],5.68 µM (active)
same,AC50,[2],4.14 µM (active)
same,outcome,[6],inactive
CCCCCCCCOC(=O)c1cc(O)c(O)c(O)c1,outcome,[7],inactive
C[C@]12CC[C@@H]3c4ccc(O)cc4CC[C@H]3[C@@H]1CC[C@H]2O,outcome,[1],inactive
CCN(Cc1cccnc1)C(=O)c1cccc(Cl)c1[C@]1(C)C(=O)N(Cc2ccc(OC)cc2OC)c2ccc(Cl)cc21,AC50,Adra2b (gene 24174),4.68 µM (active)
same,AC50,[5],23.6 µM (active)
same,AC50,[7],9.75 µM (active)
same,AC50,[1],13.9 µM (active)
same,AC50,[6],29 µM (active)
O=c1c(-c2ccc(O)cc2)coc2cc(O)cc(O)c12,outcome,[1],inactive
CCCCOC(=O)c1ccc(O)cc1,AC50,[1],25 µM (active)
COc1ccc2cc(S(=O)(=O)N[C@H](CC(=O)N[C@H](Cc3ccc(CN4[C@H](C)CCC[C@@H]4C)cc3)C(=O)N(C)C(C)C)c3ccc4c(c3)OCO4)ccc2c1,AC50,Adra2b (gene 24174),11.1 µM (active)
same,AC50,[5],11.4 µM (active)
same,AC50,[7],8.07 µM (active)
same,AC50,[1],4.72 µM (active)
same,AC50,[8],5.07 µM (active)
same,outcome,[2],inactive
same,outcome,[6],inactive
CC(C)(C)c1csc(-c2cc3cc(OCc4ccccc4CC(=O)O)ccc3o2)n1,outcome,[5],inactive
same,outcome,[2],inactive
CC/C(=C(/CC)c1ccc(O)cc1)c1ccc(O)cc1,AC50,[8],25 µM (active)
CCCCCCCCCCCC[N+](C)(C)C,AC50,Adra2b (gene 24174),37.3 µM (active)
same,AC50,[5],44.9 µM (active)
CCN(CC)C(=O)c1cc(S(=O)(=O)Cc2ccccc2)c(N2CCC(c3ccccc3)CC2)cc1N(CC)CCN(C)C,AC50,Adra2b (gene 24174),7.81 µM (active)
same,AC50,[5],23.4 µM (active)
same,outcome,[1],inactive
Cc1c2ccccc2c(C)c2c1ccc1ccccc12,AC50,[6],25 µM (active)
CN(C)C(=O)C1(N2CCCCC2)CCN(CC[C@@]2(c3ccc(Cl)c(Cl)c3)CN(C(=O)c3ccccc3)CCO2)CC1,AC50,[9],15.5 µM (active)
same,AC50,Adra2b (gene 24174),8.86 µM (active)
same,AC50,[5],10.9 µM (active)
same,AC50,[7],0.00216 µM (active)
same,AC50,[1],3.48 µM (active)
same,AC50,[8],12.6 µM (active)
same,outcome,[2],inactive
same,AC50,[6],38.2 µM (active)
CCCOC(=O)c1cc(O)c(O)c(O)c1,AC50,[7],7.59 µM (active)
O=C1O[C@H]([C@@H](O)CO)C(O)=C1O,AC50,[6],6.57 µM (active)
O=C(O)Cc1cc(I)c(Oc2ccc(O)c(I)c2)c(I)c1,outcome,[2],inactive
c1ccc(C[n+]2cccc3ccccc32)cc1,outcome,[3],inactive
same,AC50,Adra2b (gene 24174),12.2 µM (active)
same,outcome,[5],inactive
same,AC50,[2],25 µM (active)
COc1cc(C(=O)NC2CCN(C)CC2)ccc1Nc1ncc2c(n1)N(C1CCCC1)CC(F)(F)C(=O)N2C,AC50,[3],3.19 µM (active)
same,AC50,Adra2b (gene 24174),18.8 µM (active)
same,AC50,[5],13.9 µM (active)
same,outcome,[1],inactive
same,outcome,[2],inactive
CN(C)c1ccc(C(=C2C=CC(=[N+](C)C)C=C2)c2ccc(N(C)C)cc2)cc1,AC50,[3],23 µM (active)
same,AC50,Adra2b (gene 24174),9.73 µM (active)
same,AC50,[5],15.6 µM (active)
same,AC50,[7],11.5 µM (active)
same,AC50,[1],9.72 µM (active)
same,outcome,[8],inactive
same,AC50,[2],16.4 µM (active)
O=c1[nH]sc2ccccc12,AC50,[9],35.9 µM (active)
same,AC50,Adra2b (gene 24174),37.4 µM (active)
same,outcome,[8],inactive
Cc1oc2c(NC(=O)c3c(Cl)cccc3Cl)cccc2c1C(C)(C)O,outcome,[5],inactive
CC(O)CC(C)(C)O (stereo unspecified),outcome,[7],inactive
same,outcome,[1],inactive
O=CCCCC=O,outcome,[4],inactive
NCc1cccc(C2CCN(C(=O)c3ccc(C#Cc4ccccc4F)o3)CC2)c1,AC50,Adra2b (gene 24174),13.3 µM (active)
same,AC50,[1],11.2 µM (active)
same,AC50,[8],15 µM (active)
same,outcome,[6],inactive
CC[C@H](NC(=O)c1cc(F)ccc1NS(=O)(=O)c1cccc2cccnc12)c1ccccc1,outcome,[5],inactive
O=C1c2ccccc2C(=O)N1CCc1noc(-c2ccc(CN3CCCCCC3)s2)n1,AC50,[3],16.8 µM (active)
same,AC50,Adra2b (gene 24174),3.3 µM (active)
same,AC50,[5],12 µM (active)
same,outcome,[7],inactive
same,outcome,[2],inactive
Cc1cc(F)ccc1-c1cc(N2CC[C@@H](O)[C@H]2CO)ncc1N(C)C(=O)C(C)(C)c1cc(C(F)(F)F)cc(C(F)(F)F)c1,AC50,[9],8.39 µM (active)
same,AC50,[5],0.274 µM (active)
same,outcome,[1],inactive
Clc1ccccc1C(c1ccccc1)(c1ccccc1)n1ccnc1,outcome,[1],inactive
same,AC50,[6],36.5 µM (active)
COc1cccc([C@H](O)C2CCN(CCc3ccc(F)cc3)CC2)c1OC,AC50,Adra2b (gene 24174),1.85 µM (active)
same,AC50,[1],15.7 µM (active)
CCOC(=O)O[C@H](C)OC(=O)c1ccc2c(c1)cc(C(=O)NC1CCN(C(C)C)CC1)n2Cc1cc(-c2ccc(Cl)s2)on1,AC50,[9],17 µM (active)
same,AC50,Adra2b (gene 24174),15.4 µM (active)
same,AC50,[5],32.1 µM (active)
same,AC50,[8],14.9 µM (active)
CN(C[C@@H](CC[N+]12CCC(C3CCCCC3)(CC1)CC2)c1ccc(Cl)c(Cl)c1)C(=O)c1cc(C(F)(F)F)cc(C(F)(F)F)c1,AC50,[5],0.403 µM (active)
same,AC50,[7],5.47 µM (active)
same,AC50,[1],12.5 µM (active)
Clc1cc(Cl)c2c(c1)N=C1CCCCCN1C2,AC50,Adra2b (gene 24174),5.33 µM (active)
same,AC50,[2],5.61 µM (active)
